# Test results from PubChem BioAssay AID581 (PCMD, 2007).
# Hit rate of the full screen: of about 62,000 compounds, about 95 (0.2%) were called active.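 Rule for the calls: active = inhibition above 20% in each of the two mixture wells holding the compound; inactive = inhibition of 20% or less in either well.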 The full list was thinned out, with actives kept by preference.
# Biological target: Cathepsin G (Homo sapiens) (UniProt P08311)
# Assay: blockers of neutrophil cathepsin G protease – biochemical, pooled compound mixtures, AMC fluorescence, primary screen (AID 581);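 note: 0% = enzyme control without mixture and 100% = blank lacking enzyme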
# Conditions: purified enzyme, AMC-tetrapeptide fluorescence, hits give high values, screened at 5 µM (by protocol)
# Chain of Cathepsin G (Homo sapiens) (P08311 21-244 limits assumed): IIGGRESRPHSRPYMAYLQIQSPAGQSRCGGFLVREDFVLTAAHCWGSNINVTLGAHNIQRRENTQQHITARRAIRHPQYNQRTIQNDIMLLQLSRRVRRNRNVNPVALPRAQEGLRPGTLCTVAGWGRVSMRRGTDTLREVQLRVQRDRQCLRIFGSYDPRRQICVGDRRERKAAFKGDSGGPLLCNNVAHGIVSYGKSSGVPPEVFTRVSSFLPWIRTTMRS
row,SMILES,inhibition
1,COc1ccc2c(c1OC)C(=O)N(c1ncn[nH]1)C2,-3.84% (inactive)
2,COc1cccc(N(C(=O)c2ccn[nH]2)C2(C(=O)Nc3c(C)cccc3C)CCCCC2)c1,8.21% (inactive)
3,CC1(C)CC(=O)c2cc(OCC(=O)NCC3CCCO3)ccc2O1 (stereo not drawn),4.79% (inactive)
4,O=C(CSc1nnc(-c2ccco2)n1CC1CCCO1)c1ccccc1 (stereo not drawn),10.9% (inactive)
5,Cc1cc(C)c(C)c(S(=O)(=O)Nc2ccc(O)cc2)c1C,-0.38% (inactive)
6,Cc1cc(NC(=O)CN2CCC(O)(c3cccc(F)c3)CC2)no1,5.96% (inactive)
7,O=C1N=C(N2CCOCC2)CS1,-2.67% (inactive)
8,CCOC(=O)c1c(NC(=O)CSc2nnc(Cc3csc(N)n3)n2C)sc(C)c1C,-4.19% (inactive)
9,COc1ccc(OC)c(NC(=O)CN2CCN(C(=O)c3ccco3)CC2)c1,9.79% (inactive)
10,Cc1cc(Br)ccc1NC(=O)C1CCCO1 (stereo not drawn),9.61% (inactive)
11,CC(=O)c1c(C)n(-c2ccc(N(C)C)cc2)c2ccc(OCC(N)=O)cc12,8.67% (inactive)
12,CCS(=O)(=O)NCCc1ccc(OC)c(OC)c1,13.1% (inactive)
13,O=C(CCN1C(=O)COc2ccccc21)NCCCN1CCN(c2ccc(F)cc2)CC1,-3.54% (inactive)
14,COc1ccc(OC)c(C(=O)c2coc3ccc(OC)cc23)c1,-10.9% (inactive)
15,CCOC(=O)c1ccc(NC(=O)CS(=O)(=O)c2cn(CC)c3ccccc23)cc1,29.3% (active)
16,Cc1cc(C(=O)Nc2c(C)n(C)n(-c3ccccc3)c2=O)cs1,8.47% (inactive)
17,COC(=O)Nc1c(C)n(C)n(-c2ccccc2)c1=O,11.2% (inactive)
18,COC(=O)c1ccccc1NC(=O)C1CCN(S(=O)(=O)c2cc(OC)ccc2OC)CC1,2.31% (inactive)
19,CCN(c1ccc2c(c1)OCO2)S(=O)(=O)c1cc(Br)cc2c1N(C(=O)C1CC1)CC2,2.07% (inactive)
20,COc1ccc(N2C(=O)C3CCCN3C2c2cccc(OC)c2)cc1 (stereo not drawn),-5.7% (inactive)
21,Cn1c(CC(=O)Nc2ccccc2)nnc1SCC(=O)c1ccccc1,-0.18% (inactive)
22,Cc1nnc(SCC(=O)NCCOc2ccc(Cl)cc2)n1-c1ccccc1,6.24% (inactive)
23,CCOC(=O)CSc1nnc(-c2ccncc2)o1,7.88% (inactive)
24,CCOC(=O)CNC(=O)CSc1nnc(-c2cccc(OC)c2)n1CC,-5.21% (inactive)
25,O=C(O)CN(Cc1ccco1)S(=O)(=O)c1ccc(F)cc1,6.5% (inactive)

row,SMILES,inhibition
1,O=C(CCCC(=O)N(CC(=O)NC1CCCC1)Cc1ccccc1Cl)Nc1ccccn1,7.61% (inactive)
2,CC1C=CCC2C(=O)N(c3cccc(C(=O)N4CCCCCC4)c3)C(=O)C12 (stereo not drawn),9.22% (inactive)
3,Cc1cccc(-n2c(Cc3cc(=O)[nH]c(=O)[nH]3)nnc2SC(C)C)c1,10.3% (inactive)
4,CCOC(=O)N1CCN(C(=O)c2ccc(CN(c3ccc(C)c(C)c3)S(C)(=O)=O)cc2)CC1,11.3% (inactive)
5,Cc1ccccc1CSc1nnc(-c2cccnc2)n1N,14.2% (inactive)
6,CCOC(=O)c1ccc(NC(=O)Cn2nnc(-c3ccc(C)cc3)n2)cc1,-7.1% (inactive)
7,CN(C)c1ccc(CNC23CN4CN(CN(C4)C2)C3)cc1,-0.235% (inactive)
8,O=C(c1ccco1)N1CCN(C(=O)C2CC(c3ccc(F)cc3)=NO2)CC1 (stereo not drawn),2.3% (inactive)
9,O=C(Cn1c(=O)sc2ccccc21)Nc1ccc2c(c1)OCCO2,1.24% (inactive)
10,Cc1ccc(-n2c(N)c(C(=O)N3CCOCC3)sc2=S)c(C)c1,11.4% (inactive)
11,CC1CN(C2CCCCC2)c2nc3c(c(=O)n(C)c(=O)n3C)n2C1 (stereo not drawn),-2.58% (inactive)
12,COc1cccc2cc(C(C)N(CCCN3CCOCC3)C(=O)Nc3ccc(Cl)cc3)oc12 (stereo not drawn),1.68% (inactive)
13,COc1ccccc1N1CC(O)=C(c2nc3ccccc3s2)C1=N,-0.35% (inactive)
14,COc1ccc(C)c2sc(=NC(=O)c3ccc(C#N)cc3)n(C)c12,1.85% (inactive)
15,O=C(Cn1nc(Cc2cccnc2)c2ccccc2c1=O)NCC1COc2ccccc2O1 (stereo not drawn),8.5% (inactive)
16,COc1ncnc2c1N=C1CC(C)(C)CC(N)=C1S2,-6.43% (inactive)
17,Oc1c(C(c2ccccn2)N2CCOCC2)ccc2cccnc12 (stereo not drawn),13.3% (inactive)
18,COc1ccc2nc(N3CCCC(O)C3)c(C#N)cc2c1 (stereo not drawn),7.5% (inactive)
19,O=C1CCCC(O)=C1C=NCCc1ccccc1,33.4% (active)
20,O=C1CC(c2ccccc2)CC(O)=C1C=NCCN1CCOCC1 (stereo not drawn),14.8% (inactive)
21,CCCCNC(=O)CSc1nccn1Cc1ccccc1,-4.63% (inactive)
22,CCCCCN(C(=O)NC(=O)Nc1ccccc1C)S(C)(=O)=O,3.6% (inactive)
23,COc1ccc(C(=O)Nc2ccc(S(=O)(=O)Nc3onc(C)c3C)cc2)cc1OC,-6.97% (inactive)
24,Cc1cccc(NC(=O)C2CCN(S(=O)(=O)c3cccc4cccnc34)CC2)c1,10.6% (inactive)
25,O=C(NC1(C(F)(F)F)N=C2SCCN2C1=O)c1ccco1 (stereo not drawn),3.45% (inactive)

row,SMILES,inhibition
1,Cc1cc(C)nc(N2C(=O)CC(Cc3ccccc3)C2=O)n1 (stereo not drawn),-4.68% (inactive)
2,COCCCN1C(=O)c2ccc(C(=O)Nc3ccc(OC)cc3OC)cc2C1=O,-4.08% (inactive)
3,CCOC(=O)c1ccc(NC(=O)CSc2ncccn2)cc1,-1.62% (inactive)
4,O=C(c1cnn2ccccc12)N1CCc2ccccc21,10.9% (inactive)
5,O=C1Nc2c(Br)cc(Br)cc2C1(O)N1CCOCC1 (stereo not drawn),1.49% (inactive)
6,O=C(O)CSC(NC(=O)c1cccnc1)(C(F)(F)F)C(F)(F)F,4.23% (inactive)
7,Cc1nc(-c2ccc(NC(=O)c3cccs3)cc2)cs1,8.02% (inactive)
8,Nc1c(C(=O)NCc2ccccc2)nnn1Cc1cccc(Cl)c1,-2.37% (inactive)
9,CCCc1nc2ccccc2c(=O)n1/N=C/c1ccc(O)c(O)c1,2.2% (inactive)
10,O=C(CCN1C(=O)C2C3C=CC(C3)C2C1=O)Nc1ccccc1F (stereo not drawn),6.93% (inactive)
11,NC(=O)c1ccccc1NC(=O)c1ccccc1F,1.67% (inactive)
12,CCCCn1nc(C(=O)N2CCc3ccccc32)c2ccccc2c1=O,-0.085% (inactive)
13,COc1ccc(C(=O)n2nc(-c3ccc(Cl)cc3)nc2N)cc1OC,37.8% (active)
14,COc1ccccc1N1CCN(CCCCOc2ccc(F)cc2)CC1,13.1% (inactive)
15,COc1cccc(C2/C(=C(/O)c3ccncc3)C(=O)C(=O)N2CCCN(C)C)c1 (stereo not drawn),6.68% (inactive)
16,COc1ccc(C2C(C#N)=C(N)Oc3cc(N)ccc32)cc1OC (stereo not drawn),-2.81% (inactive)
17,Cc1cccc(NC(=O)COc2ccc(Br)cc2C)n1,2.75% (inactive)
18,O=C1N(Cc2ccc3c(c2)OCO3)c2ccccc2C1(O)c1c[nH]c2ccccc12 (stereo not drawn),1.27% (inactive)
19,COc1ccc2c(c1)CCc1c(C(=O)N3CCCC3)noc1-2,18.8% (inactive)
20,Cn1cccc1Cc1nnc(SCC(=O)NCc2ccc3c(c2)OCO3)n1CCc1ccccc1,10.5% (inactive)
21,CC(=O)CCS(=O)(=O)c1ccc(C)c(C)c1,-14.8% (inactive)
22,NC(=O)CCCC1=NS(=O)(=O)c2ccccc2N1,4.5% (inactive)
23,O=C(CCCn1c(=O)oc2ccccc21)Nc1cccnc1,-1.41% (inactive)
24,CCOC(=O)N1CCN(CC(=O)c2ccc3c(c2)CCN3)CC1,10.3% (inactive)
25,O=C(CN1CCOCC1)N1CCCc2c1c(=O)oc1ccc(OCc3ccccc3)cc21,-5.32% (inactive)

row,SMILES,inhibition
1,CSc1nsc(SC)c1NC(=O)OC1CCCCC1,7.19% (inactive)
2,O=C(O)C1CC=C(Cl)CC1C(=O)NCc1ccccc1 (stereo not drawn),12.7% (inactive)
3,CCOC(=O)c1csc(NC(=O)c2ccc(S(=O)(=O)N3CCCC3)cc2)n1,-0.28% (inactive)
4,Cc1ccc(-c2nc(CS(=O)CC(=O)NC3CCCC3)c(C)o2)cc1 (stereo not drawn),-3.33% (inactive)
5,O=C(COc1ccccc1Cl)Nn1cnnc1,3.79% (inactive)
6,CCN(CCCNC(=O)C1CCN(S(=O)(=O)c2cnc[nH]2)CC1)c1ccccc1,14.4% (inactive)
7,COc1cc2[nH]c(=S)n(Cc3ccc(C)o3)c(=O)c2cc1OC,-0.64% (inactive)
8,COc1ccc2c(c1)CCc1c(C(=O)Nc3c(C)n(C)n(-c4ccccc4)c3=O)noc1-2,34.3% (active)
9,O=C(CSc1nnc(-c2ccoc2)o1)N1CCOCC1,1.64% (inactive)
10,COc1ccc(C)cc1S(=O)(=O)NC1CCCCC1,3.27% (inactive)
11,COCCNC(=O)C(C#N)c1nc2ccccc2nc1N1CCN(Cc2ccc3c(c2)OCO3)CC1 (stereo not drawn),8.39% (inactive)
12,COc1ccc2c(c1)CCc1c(C(=O)N3CCc4ccccc4C3)noc1-2,35% (active)
13,c1ccc2c(c1)OCC(c1nn3cnnc3s1)O2 (stereo not drawn),1.56% (inactive)
14,O=C(Nc1ccc2c(c1)OCO2)C1CC(c2c(F)cccc2Cl)=NO1 (stereo not drawn),9.79% (inactive)
15,CCC(C)n1[nH]c(=O)cc1N (stereo not drawn),0.53% (inactive)
16,Cc1cc2c(cc1C)NC(c1ccccn1)C1=C(CC(C)(C)CC1=O)N2 (stereo not drawn),9.5% (inactive)
17,O=C(c1ccco1)N1CCN=C1SCc1cccc(Cl)c1,-1.57% (inactive)
18,CCc1nc2oc3ccccc3c(=O)c2c(=O)n1Cc1ccc(OC)cc1,-20.5% (inactive)
19,Cc1cc(C(F)(F)F)nn1-c1nc(-c2ccco2)cc(C(F)(F)F)n1,-9.21% (inactive)
20,CSCCC1NC2(C(=O)Nc3ccc(Cl)cc32)[C@@H]2C(=O)N(C3CCCC3)C(=O)[C@H]12 (stereo partly drawn),17.3% (inactive)
21,COc1ccc(C(=O)n2nc(-c3ccc(C)cc3)nc2N)cc1OC,44% (active)
22,Cc1ccc(S(=O)(=O)N(C)CC(=O)NC2CCCC2)cc1,1.06% (inactive)
23,CN(C)c1cc(N)c2ccccc2n1 (tested in a mixture with another compound),2.17% (inactive)
